The source of these data is PubChem BioAssay AID1006 (Sanford-Burnham Center for Chemical Genomics, 2008).

Usually inhibition stands for the drop in the measured response relative to a control, in per cent.

The campaign covered roughly 200,000 compounds. About 3,000 (1.5%) were called active. The sample as a whole holds a higher share of actives than the screen did. Values without a mark were called inactive.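 The calls were made as follows: active = inhibition above about 50% when tested at 10 µM (limit read from the data); inactive = the rest.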

The test deals with Luciferin 4-monooxygenase (Photinus pyralis) (UniProt P08659). The test is described as follows: firefly luciferase enzyme inhibitors, primary screen, artefact control for luciferase-based inhibitor screens, biochemical, luminescence, ATPLite (AID 1006). The settings on record: 10 min, at 10 µM, active compounds read high. A general note: In ATP-based viability assays light output follows the ATP content of the culture.
Sequence of Luciferin 4-monooxygenase (Photinus pyralis) (P08659 whole entry, looked up): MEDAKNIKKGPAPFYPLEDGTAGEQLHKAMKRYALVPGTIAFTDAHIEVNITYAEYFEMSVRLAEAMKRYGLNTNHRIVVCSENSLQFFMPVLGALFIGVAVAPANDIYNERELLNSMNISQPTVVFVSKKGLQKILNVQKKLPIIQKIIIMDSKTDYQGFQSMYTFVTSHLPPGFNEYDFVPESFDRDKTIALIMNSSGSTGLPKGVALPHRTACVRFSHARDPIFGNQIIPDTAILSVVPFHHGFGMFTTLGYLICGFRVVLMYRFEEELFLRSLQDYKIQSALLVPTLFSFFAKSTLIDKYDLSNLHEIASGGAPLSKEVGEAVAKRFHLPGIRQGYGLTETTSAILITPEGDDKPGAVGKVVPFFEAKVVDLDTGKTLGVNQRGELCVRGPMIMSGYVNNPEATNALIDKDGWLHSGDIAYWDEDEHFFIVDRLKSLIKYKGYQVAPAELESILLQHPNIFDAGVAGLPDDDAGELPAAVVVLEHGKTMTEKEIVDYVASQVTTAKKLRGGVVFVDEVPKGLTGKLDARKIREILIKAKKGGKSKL
For the compound `CC(C)(C)Cc1nnc(NC(=O)c2cc(-c3ccccc3)nc3ccccc23)s1`, the inhibition is -4.3%.

Take `C=C(C)c1cccc(C(C)(C)NC(=O)NC2CCCC2)c1`: the inhibition was -3.3%.

Regarding `N/C(=N\OC(=O)c1ccc([N+](=O)[O-])cc1)c1ccccn1`, the inhibition was 91.5% (active).

Turning to `CCOC(=O)C1=C(CC)Nc2ccccc2N=C1N`, the inhibition is -6.8%.

Consider `O=C(CC1Nc2ccccc2NC1=O)Nc1ccccc1NC(=O)CC1Nc2ccccc2NC1=O` (centres undefined), for which the inhibition is 7.9%.

On to `O=C(CCC(=O)Nc1ccccc1)N/N=C/c1ccccc1F`, for which the inhibition is -1.2%.

In the case of `O=C1COc2ccc(C(=O)COC(=O)C3CC(O)CN3S(=O)(=O)c3ccc(Cl)cc3)cc2N1` (centres undefined), the inhibition was 29.8%.

For the compound `COc1ccc(-c2nc(-c3ccccc3)no2)c(OC)c1`, the inhibition is 85.4% (active).

With `CCNS(=O)(=O)c1ccc(NC(=O)c2cncc(Br)c2)cc1`, the inhibition was -4.2%.

Consider `COc1ccc(C(=O)NC(=S)Nc2ccc(N3CCCC3)cc2)cc1OC`, for which the inhibition was -14.5%.

On to `COc1cc(/C=N/NC(=O)c2ccccc2)ccc1OS(=O)(=O)c1ccccc1`, for which the inhibition is -2.6%.

On to `Cc1ccnc2nc(C(=O)Nc3nnc(-c4ccccc4)o3)nn12`, for which the inhibition was -2.4%.

Consider `Cc1ccccc1C1=N/C(=C/c2cccnc2)C(=O)O1`, for which the inhibition was 34.5%.

Turning to `Oc1ccc(N=Cc2sc3ccccc3c2Cl)cc1`, the inhibition was 65.5% (active).

As for `CC(C)N(Cc1nc(-c2ccc3c(c2)OCO3)no1)CC1CCC(=O)N1` (centres undefined), the inhibition was -8.8%.

As to `CCOc1ccc(N=Cc2c(O)n(-c3cccc(C)n3)c(=O)c3ccccc23)cc1`, the inhibition is -1%.

With `O=C(NC1CCCC1)c1ccc(Br)s1`, the inhibition is 3.5%.

Turning to `CC(C)C(=O)OCC(=O)Nc1ccc2c(c1)CCC2`, the inhibition was 8.9%.

As to `CC(C)N1C(=O)N(c2ccccc2)C(C)(O)CC1(C)C` (centres undefined), the inhibition is -5.4%.

On to `CCN(C(=O)COC(=O)c1cc(S(=O)(=O)N2CCc3ccccc32)ccc1OC)C1CCS(=O)(=O)C1` (centres undefined), for which the inhibition is -6.8%.

Consider `C/C(=C\C(=O)c1ccccc1)Nc1cccc(O)c1`, for which the inhibition is 44.4%.

On to `Cc1ccc(N(CC(=O)Nc2cccc(N(C)S(C)(=O)=O)c2)S(C)(=O)=O)cc1`, for which the inhibition was 1.1%.

For the compound `CCCc1nnc(NC(=O)c2cc(OC)cc(OC)c2)s1`, the inhibition is -1.1%.

As to `COc1ccc(/C=N/Nc2nc3ccccc3c(=O)[nH]2)cc1`, the inhibition is 59.4% (active).

Regarding `Cc1nnc(N/N=C/C2CC=CCC2)[nH]c1=O` (centres undefined), the inhibition is -4%.

`Cc1nc(N2CCOCC2)sc1C(=O)NN`: the inhibition was 0.3%.

As to `COc1cc(SC)ccc1C(=O)Nc1cc(C)ccn1`, the inhibition was 80.7% (active).

Turning to `Nc1c(NCCc2ccccc2)c2ccccc2oc1=O`, the inhibition is -4%.

In the case of `Cc1cccc2cc3c(N)c(C(=O)N4CCCc5ccccc54)sc3nc12`, the inhibition was -1.8%.

On to `Cc1ccsc1C(=O)OCC(=O)c1cc(C)n(CC2CCCO2)c1C` (centres undefined), for which the inhibition was 90.3% (active).

In the case of `O=C(c1cn2ccccc2n1)N1CCc2c([nH]c3ccccc23)C1c1ccccn1` (centres undefined), the inhibition is 1%.

For the compound `C/C(=C\C(=O)c1ccc(Br)cc1)N1CCCCC1`, the inhibition is 3.9%.

In the case of `Cc1cc(Cl)ccc1NC(=S)N1CCC(C(N)=O)(N2CCCCC2)CC1`, the inhibition is -2.1%.

As to `Cc1ccccc1-n1c(C)cc(/C=C2\NC(=O)NC2=O)c1C`, the inhibition is 83.9% (active).

As to `CCCOc1ccc(C(=O)NCCc2ccccc2)cc1`, the inhibition is 70.6% (active).

As to `COc1ccc(OC)c(-n2c(=S)[nH]c3cc(C(=O)N4CCCCC4)ccc3c2=O)c1`, the inhibition was -6.8%.

Regarding `COc1ccccc1CN(C)C(=O)C1(c2ccc(Cl)cc2)CC1`, the inhibition is -4.2%.

For the compound `COc1cc(/C=N/NC(=O)c2cc(C)n(-c3ccc(F)cc3)c2C)cc(OC)c1O`, the inhibition was 5.2%.

As for `NC(=NC(=O)c1ccccc1)N1CCOCC1`, the inhibition is 0.1%.

`CNC(=O)c1cc2c(ccc3ccccc32)oc1=N`: the inhibition is 7.1%.

As for `Cc1cc(C(=O)N/N=C\C(Br)=C\c2ccccc2)c(C)o1`, the inhibition is 22.6%.

As to `O=C(Nc1ccc(-c2ccc3nncn3n2)cc1)C1CCCCC1`, the inhibition is 26.9%.

`CSCC[C@H](NC(=O)OC(C)(C)C)C(=O)N/N=C/c1cc2ccc(C)cc2nc1Cl`: the inhibition was -6.9%.

Regarding `CC(C)C(=O)Nc1cccc(C(=O)Nc2ccc3c(c2)OCO3)c1`, the inhibition was 33%.

On to `CCCCOC(=O)c1[nH]c(C)c(C(=O)OC)c1C`, for which the inhibition is 15.4%.

For `C=CCn1c(C)cc(C(=O)CN2C(=O)c3ccccc3C2=O)c1C`, the inhibition is 57.4% (active).

`Oc1ccc(-c2[nH]ncc2-c2nc3ccccc3s2)c(O)c1`: the inhibition is -7.2%.

For the compound `CCc1nnc(NC(=O)c2sc3nc(C)cc(COC)c3c2N)s1`, the inhibition is -1.1%.

As to `CCc1ccc(-c2cc(C(=O)NN3CCN(C)CC3)c3ccccc3n2)cc1`, the inhibition is 63% (active).

`COc1ccc(-n2cc(CNC3CCOCC3)c(-c3cccc(F)c3)n2)cc1`: the inhibition is -2.3%.

Regarding `O=C(CCl)N(Cc1cccc([N+](=O)[O-])c1)c1cccc(Cl)c1`, the inhibition is -6.8%.

In the case of `CC/C(O)=C1\C(=O)CC(C)(C)CC1=NCCc1nc2ccccc2[nH]1`, the inhibition was -2.7%.

Take `Cc1ccc(-c2cc(C(=O)NCc3cn(C)nc3C)c3cc(Br)ccc3n2)cc1`: the inhibition is 10.9%.

Take `Cc1cccc(OCC(=O)Nc2ccccc2F)c1`: the inhibition was 6.3%.

For `CC(=O)Nc1ccc(/C=N/NC(=O)c2cccs2)cc1`, the inhibition is 42.4%.

As to `O=C(C1=C[C@H](c2coc3ccccc3c2=O)C[C@H](OCc2ccc(CO)cc2)O1)N1CCN(Cc2ccccc2)CC1`, the inhibition was -6.2%.

Regarding `COc1c(Cl)cc(C(=O)Nc2ccc(Cl)cn2)cc1Cl`, the inhibition was -5.9%.

For the compound `Cc1nn2cc(-c3ccc(Cl)cc3)cnc2c1Br`, the inhibition was 7.5%.

Take `COc1ccc(C2=NOC3(CC(=O)N(c4ccc(C)cc4)C3=O)C2)cc1` (centres undefined): the inhibition is -1.7%.

As to `COc1cc(SC)ccc1C(=O)NCCOc1ccccc1Cl`, the inhibition is -0.8%.

Consider `Cc1ccc(CN2CCN(Cc3ccc(OCCO)cc3)CC2CCO)o1` (centres undefined), for which the inhibition was -7%.

Consider `CC(=O)Nc1ccc(OCCC[n+]2cccc(C(=O)[O-])c2)cc1`, for which the inhibition was -2.9%.

For `Cc1ccc(N(C(=O)Cc2cccs2)C(C(=O)NCC2CCCO2)c2ccncc2)cc1` (centres undefined), the inhibition was -3.7%.

With `CCOC(=O)c1sc(-c2cccc([N+](=O)[O-])c2)cc1N`, the inhibition is -3.5%.

As to `Cn1c(=O)c(C(=O)Nc2ncccn2)c(O)c2ccccc21`, the inhibition was 70.3% (active).

Turning to `CC(NC(=O)Nc1ccc2c(c1)OCO2)c1ccncc1` (centres undefined), the inhibition is -4.9%.

As to `CC(=O)Nc1ccn(Cc2c(F)cccc2Cl)n1`, the inhibition is -2.9%.

`COc1ccc(Nc2nc(NCc3ccco3)nc(N/N=C/c3ccccc3Cl)n2)cc1`: the inhibition is -1.1%.

As to `N#CC1(C#N)C(C(=O)C23CC4CC(CC(C4)C2)C3)C12CCOCC2` (centres undefined), the inhibition is -9.2%.

`CC(C)(C)c1csc(NC2=NS(=O)(=O)c3ccccc32)n1`: the inhibition was 77.2% (active).

For `Cc1c(NC(=O)CCC2CCCCC2)cc(C(=O)N2CCOCC2)cc1[N+](=O)[O-]`, the inhibition is -6.5%.

Regarding `O=C(Nc1ccc2c(c1)CCC2)c1ccc(Br)s1`, the inhibition is 57.1% (active).

`C=CCNc1scc(-c2ccccc2)[n+]1CC=C`: the inhibition is -5.9%.

Take `CCc1nnc(NC(=O)[C@@H](NC(=O)c2cccc(C)c2)C(C)C)s1`: the inhibition was -3.8%.

As for `Cc1ccc(NC(=S)N(Cc2ccco2)C(C)c2cccs2)cc1` (centres undefined), the inhibition is 3.7%.

As for `COc1ccc(/C=C2\CCc3ccccc3C2=O)c(OC)c1OC`, the inhibition was 1.1%.

Consider `CCC1C/C(=C/c2cccs2)C(=O)/C(=C/c2cccs2)C1` (centres undefined), for which the inhibition was -5.8%.

For the compound `Cc1ccc(N/C=C/C(=O)c2ccccc2)cc1C`, the inhibition is 91.4% (active).

In the case of `COc1ccc(NC(C(=O)Nc2cccc(C(C)=O)c2)c2ccccc2)cc1` (centres undefined), the inhibition is 1.7%.

With `COc1ccccc1C(=O)NNC(=O)c1ccc(NC(=O)c2ccccc2)cc1`, the inhibition is -1.7%.

On to `O=C(O)COc1ccc(-c2nccc(-c3cccs3)n2)cc1`, for which the inhibition is 77.5% (active).

With `c1ccc(-c2cn3cccnc3n2)cc1`, the inhibition is 2.6%.

With `O=C1N=C(N2CCCC2)S/C1=C\c1cccc(Br)c1`, the inhibition is -4.4%.

For `Cc1nc(-c2ccccc2)sc1C(=O)/C=C/N(C)C`, the inhibition is 10.8%.

Take `O=[N+]([O-])c1cc(Br)c(O)c(/C=N/Nc2nc3ccccc3s2)c1`: the inhibition is 1.1%.

For `CCc1c(C)sc(NC(=O)/C=C/c2ccc3c(c2)OCO3)c1C(=O)OC`, the inhibition is 5%.

For `CC/C(Cc1ccccc1)=N/NC(=O)CCn1nnc2ccccc21`, the inhibition was -3.6%.

Regarding `CCCCC(NC(=O)c1cccc(Br)c1)C(=O)O` (centres undefined), the inhibition was 0.5%.

Regarding `COCC1CCCN(Cc2nc(-c3ccc4c(c3)OCO4)no2)C1` (centres undefined), the inhibition was 0.8%.

With `CCO[C@H]1OC(C(=O)Nc2ccccc2)=C[C@@H](C2CC2)[C@@H]1CCCO`, the inhibition was -0.3%.

Turning to `CC1CN/C(=C\C(=O)c2ccc(Br)cc2)C(=O)N1` (centres undefined), the inhibition was 52.4% (active).

In the case of `Cc1cc(/C=C2\SC(=Nc3ccc(N4CCOCC4)cc3)N(C)C2=O)c(C)n1-c1cccnc1`, the inhibition is -0.4%.

Consider `COc1ccc(/C=C/C(=O)N2CCCC2)cc1OC`, for which the inhibition is 5.6%.

For `CCCCNC(=O)N1CCN(S(C)(=O)=O)CC1`, the inhibition was -1.2%.
